Consider eight compounds from PubChem BioAssay (Tox21).

Assay [1] deals with Progesterone receptor (Homo sapiens) (UniProt P06401). Kind of assay: qHTS assay to identify small molecule agonists of the progesterone receptor (PR) signaling pathway (AID 1346784; calls by dose curve; also: nearly all actives have a fitted effect of over 30% in size). The essentials: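 Agonist qHTS: compounds pinned onto 3,000 PR-UAS-bla HEK 293T cells per well in charcoal-stripped serum medium, 16hr at 37C, then beta-lactamase activity measured by LiveBLAzer FRET fluorescence after 2 hours at room temperature.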
A general note: In qHTS, concentration-response curves come from the screen itself.

The target is the same in assay [2]. The assay can be described thus: qHTS assay to identify small molecule antagonists of the progesterone receptor (PR) signaling pathway (AID 1346795; active = well fitted inhibition curve with a large enough effect in the signal ratio in the repeat runs, not every such curve was filed as active; the % refers to the signal ratio). In short, it runs like this: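 Antagonist mode with agonist R5020 at 1 nM final and 16 hr incubation at 37C. Reporter was beta-lactamase driven by UAS in HEK293T (PR-UAS-bla), 2% charcoal-stripped serum; signal from LiveBLAzer FRET substrate, 2 hr at room temperature.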

Assay [3] in a line: qHTS assay to identify small molecule antagonists of the progesterone receptor (PR) signaling pathway - cell viability counter screen (AID 1346798). Also: series mostly up to about 92 µM; nearly all actives have a fitted effect of over 50% in size. In short, it runs like this:
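Cytotoxicity read as CellTiter-Glo luminescence (30 min, room temperature) in the same wells as the beta-lactamase readout. HEK293T PR-UAS-bla cells in charcoal-stripped 2% FBS received compound and R5020, then 16 h at 37C, 5% CO2.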

A short description of assay [4]: qHTS assay to identify small molecule agonists of the progesterone receptor (PR) signaling pathway - cell viability counter screen (AID 1346799; calls by dose curve; also: nearly all actives have a fitted effect of over 45% in size). In short, it runs like this:
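Cytotoxicity measured by CellTiter-Glo luminescence (30 min, RT) in the same wells as the PR beta-lactamase agonist read. Those HEK293T cells had 16 h compound treatment at 37 C in 2% charcoal-stripped FBS medium.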

Assay [5] in a line: qHTS assay to identify small molecule antagonists of the TGF-beta/Smad signaling pathway - cell viability counter screen (AID 1346824). Also: nearly all actives have a fitted effect of over 50% in size. In short, it runs like this: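 SBE-bla HEK 293T cells were plated overnight at 37 C, then given compounds in DMSO plus TGF-beta1 (added as 0.25 ng/mL solution) for 5 hr. After the bla read, CellTiter-Glo was added to the same wells and luminescence read after 30 min at room temperature.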

Assay [6] in a line: qHTS assay to identify small molecule agonists of the TGF-beta/Smad signaling pathway - cell viability counter screen (AID 1346829). Also: top concentration of the series differs between compounds; nearly all actives have a fitted effect of over 45% in size. In short, it runs like this: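 After overnight seating at 37 C and 5% CO2, reporter cells got compounds for 5 hr and FRET substrate for 2 hr; cell viability then came from CellTiter-Glo luminescence.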
Assay [7] in a line: qHTS assay to identify small molecule agonists of the TGF-beta/Smad signaling pathway (AID 1346859; active = well fitted activation curve with a large enough effect in the signal ratio in the repeat runs, not every such curve was filed as active; the % refers to the signal ratio; also: series mostly up to about 77 µM). The essentials:
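Fluorescence (ex 405 nm; em 460 and 530 nm) was read 2 h after LiveBLAzer FRET substrate at RT. The preceding compound treatment of overnight-plated SBE-bla HEK293T cells lasted 5 h at 37 C.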

Assay [8] deals with Thyrotropin-releasing hormone receptor (Homo sapiens) (UniProt P34981). Kind of assay: qHTS assay to identify small molecule antagonists of the thyrotropin-releasing hormone receptor (TRHR) signaling pathway (AID 1346877; active = well fitted inhibition curve with a large enough effect in the repeat runs, not every such curve was filed as active; also: series mostly up to about 51 µM). In short, it runs like this:
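In this cell-based calcium flux format, HEK293 cells expressing TRHR received test compound for 5 min before the agonist TRH (1 nM final). Dye loading lasted 2 h at 37 °C.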

Assay [9] shares this target. The assay can be described thus: qHTS assay to identify small molecule agonists of the thyrotropin-releasing hormone receptor (TRHR) signaling pathway (AID 1346891; calls by dose curve; also: series mostly up to about 58 µM). The essentials: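 Agonist-mode intracellular calcium readout: kinetic fluorescence over 3 min at 1 s intervals after compound addition to TRHR-HEK293 cells (18 h seeded, 2 h dye-loaded at 37 C). Fifteen concentrations, triplicates.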

Assay [10] in a line: Human pregnane X receptor (PXR) small molecule agonists, qHTS cell viability counter screen (AID 1346977). Also: nearly all actives have a fitted effect of over 50% in size. The essentials: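 Same-well viability read: CellTiter-Fluor added after 23 hr compound exposure, fluorescence measured 1 hr later. Cells were PXR-Luc HepG2 seeded at 2,000/well in 5% charcoal-stripped FBS medium, rested 5 hr before dosing at 37 C.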
Assay [11] can be described thus: Caspase-3/7 induction in CHO-K1 cells by small molecules, qHTS cell viability counter screen (AID 1346979). Also: nearly all actives have a fitted effect of over 35% in size. In short, it runs like this:
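Cytotoxicity counter screen: CellTiter-Fluor added to compound-treated wild-type CHO-K1 cells at 16 h (37C, 5% CO2), fluorescence measured 1 h later; same wells as caspase-3/7 measurement.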

A short description of assay [12]: Caspase-3/7 induction in HepG2 cells by small molecules, qHTS cell viability counter screen (AID 1346981). Also: series mostly up to about 92 µM; nearly all actives have a fitted effect of over 30% in size. In short, it runs like this:
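Counter screen for cytotoxicity: HepG2 exposed 16 hr to compounds, then CellTiter-Fluor viability signal (fluorescence, 1 hr reagent incubation).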

Assay [13] deals with Nuclear receptor subfamily 1 group I member 2 (Homo sapiens) (UniProt O75469). The assay can be described thus: Human pregnane X receptor (PXR) small molecule agonists, qHTS assay (AID 1346982). Also: nearly all actives have a fitted effect of over 35% in size. Also: potency is read from the fitted curve at half-maximal effect. In short, it runs like this: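 Luminescence (ONE-Glo, 30 min RT) after 24 hr compound exposure of PXR-Luc HepG2 cells; cells rested 5 hr post-plating in 5% charcoal-stripped FBS medium.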

The target of assay [14] is Cytochrome P450 2D6 (Homo sapiens) (UniProt P10635). The assay can be described thus: Cytochrome P450 Family 2 Subfamily D Member 6 (CYP2D6) small molecule antagonists: luciferase reporter qHTS assay (AID 1671196). Also: series mostly up to about 120 µM; nearly all actives have a fitted effect of over 50% in size. The essentials: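 Inhibition of CYP2D6 was gauged by loss of luminescence, since light produced tracks the luciferin generated from a proluciferin substrate. A 10 min room-temperature preincubation preceded 1 h NADPH-supported turnover.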
(A reporter such as luciferase makes a cellular process visible.)

In assay [15] the target is Cytochrome P450 2C19 (Homo sapiens) (UniProt P33261). Kind of assay: Cytochrome P450 Family 2 Subfamily C Member 19 (CYP2C19) small molecule antagonists: luciferase reporter qHTS assay (AID 1671197). Also: series mostly up to about 120 µM; nearly all actives have a fitted effect of over 65% in size. In short, it runs like this: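 Inhibition of CYP2C19 was scored from loss of luminescence in a P450-Glo proluciferin substrate assay, NADPH-started and run 1 h at 37C, with ketoconazole as positive control.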

A short description of assay [16]: Caspase-3/7 induction in HepG2 cells by small molecules, qHTS assay (AID 1346978). Also: nearly all actives have a fitted effect of over 15% in size. In short, it runs like this: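 Wild-type HepG2 cells (2,000/well) were settled 5 h at 37 C, 5% CO2, then exposed to compounds in DMSO for 17 h. Caspase-3/7 activity was read by luminescence 30 min after adding Caspase-Glo 3/7 reagent at room temperature.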
The nature of assay [17]: Caspase-3/7 induction in CHO-K1 cells by small molecules, qHTS assay (AID 1346980). Also: nearly all actives have a fitted effect of over 15% in size. In short, it runs like this: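 Wild-type cells were seeded at 1,500 per well and settled 5 hr at 37 C, 5% CO2, then exposed to DMSO-dissolved compounds for 17 hr. Caspase-Glo 3/7 reagent was added, and luminescence was read after 30min at room temperature.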
Assay [18] concerns the target Nuclear receptor subfamily 1 group I member 2 (Rattus norvegicus) (UniProt Q9R1A7). The assay can be described thus: Rat pregnane X receptor (rPXR) activation by small molecules, qHTS assay (AID 1346983). Also: nearly all actives have a fitted effect of over 20% in size. As to conditions: rPXR luciferase reporter cells, One-Glo luminescence, 24 h; max activation: stronger effect = higher value. In short, it runs like this:
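Cell-based rPXR luciferase reporter assay, 2,000 cells per well, rested 5hr at 37 C before compound addition in DMSO, then 24 hr at 37 C. One-Glo reagent was added and luminescence read after 30 min at room temperature.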

Assay [19] concerns the target Nuclear receptor subfamily 1 group I member 2 (Homo sapiens) (UniProt O75469). The assay can be described thus: CYP3A4 induction through human pregnane X receptor (PXR) by small molecules, qHTS assay (AID 1346984). Also: nearly all actives have a fitted effect of over 40% in size. The essentials:
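DPX-2 reporter cells; 24h cpd, 37C; Luciferin-IPA 3uM final x3h; One-Glo 30 min RT; lumi read.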

The target is the same in assay [20]. The assay can be described thus: Human pregnane X receptor (PXR) activation by small molecules, qHTS assay (AID 1346985). Also: nearly all actives have a fitted effect of over 40% in size. In short, it runs like this: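 DPX-2 cells (HepG2 co-transfected with a PXR response element and a CYP3A4-promoter luciferase construct) were seeded at 2,000 per well, rested 5 hr at 37C, then exposed to DMSO-dissolved compounds for 24 hr. Activation was read as luciferase luminescence.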

A number with no mark means an inactive call. Inconclusive results are not listed. Activity calls are given as the source filed them. Unless noted, calls follow the shape of the dose curve; as a rule, active = well fitted curve in the direction sought with a large enough effect in the repeat runs; inconclusive = weak or mixed curves; inactive = no such curve, though single readings can be large; an effect the other way counts as inactive or inconclusive. Where a SMILES comes first, the peptide text is derived from it. [ ]: non-standard residue; d: D form. pGlu = O=C1CC[C@@H](C(=O)O)N1
% is scaled to controls: 0 for no effect and ±100 for the full control effect.

Chain of Nuclear receptor subfamily 1 group I member 2 (Homo sapiens) (O75469 whole entry, looked up): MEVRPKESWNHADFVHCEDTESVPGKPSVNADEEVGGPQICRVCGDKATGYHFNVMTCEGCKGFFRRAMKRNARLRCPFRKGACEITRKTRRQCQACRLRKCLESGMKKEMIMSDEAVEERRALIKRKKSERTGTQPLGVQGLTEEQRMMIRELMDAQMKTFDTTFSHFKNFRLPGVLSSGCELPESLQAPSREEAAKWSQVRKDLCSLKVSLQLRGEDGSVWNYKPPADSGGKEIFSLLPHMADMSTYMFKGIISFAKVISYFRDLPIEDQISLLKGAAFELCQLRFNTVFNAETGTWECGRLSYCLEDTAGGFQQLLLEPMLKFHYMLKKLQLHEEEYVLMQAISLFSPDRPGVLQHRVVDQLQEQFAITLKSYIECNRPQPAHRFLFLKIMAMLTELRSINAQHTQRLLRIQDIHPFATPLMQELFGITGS
Chain of Thyrotropin-releasing hormone receptor (Homo sapiens) (P34981 whole entry, looked up): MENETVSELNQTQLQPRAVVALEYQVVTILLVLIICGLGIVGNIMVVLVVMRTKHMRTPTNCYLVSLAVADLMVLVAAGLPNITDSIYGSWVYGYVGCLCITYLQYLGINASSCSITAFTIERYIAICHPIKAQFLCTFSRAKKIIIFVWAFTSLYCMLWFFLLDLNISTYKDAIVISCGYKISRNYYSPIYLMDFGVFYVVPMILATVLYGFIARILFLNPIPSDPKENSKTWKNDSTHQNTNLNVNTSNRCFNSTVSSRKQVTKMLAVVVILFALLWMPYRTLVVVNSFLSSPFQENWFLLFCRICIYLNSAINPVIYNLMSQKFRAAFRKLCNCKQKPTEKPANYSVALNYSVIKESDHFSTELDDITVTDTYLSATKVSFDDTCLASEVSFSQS
Chain of Progesterone receptor (Homo sapiens) (P06401 whole entry, looked up): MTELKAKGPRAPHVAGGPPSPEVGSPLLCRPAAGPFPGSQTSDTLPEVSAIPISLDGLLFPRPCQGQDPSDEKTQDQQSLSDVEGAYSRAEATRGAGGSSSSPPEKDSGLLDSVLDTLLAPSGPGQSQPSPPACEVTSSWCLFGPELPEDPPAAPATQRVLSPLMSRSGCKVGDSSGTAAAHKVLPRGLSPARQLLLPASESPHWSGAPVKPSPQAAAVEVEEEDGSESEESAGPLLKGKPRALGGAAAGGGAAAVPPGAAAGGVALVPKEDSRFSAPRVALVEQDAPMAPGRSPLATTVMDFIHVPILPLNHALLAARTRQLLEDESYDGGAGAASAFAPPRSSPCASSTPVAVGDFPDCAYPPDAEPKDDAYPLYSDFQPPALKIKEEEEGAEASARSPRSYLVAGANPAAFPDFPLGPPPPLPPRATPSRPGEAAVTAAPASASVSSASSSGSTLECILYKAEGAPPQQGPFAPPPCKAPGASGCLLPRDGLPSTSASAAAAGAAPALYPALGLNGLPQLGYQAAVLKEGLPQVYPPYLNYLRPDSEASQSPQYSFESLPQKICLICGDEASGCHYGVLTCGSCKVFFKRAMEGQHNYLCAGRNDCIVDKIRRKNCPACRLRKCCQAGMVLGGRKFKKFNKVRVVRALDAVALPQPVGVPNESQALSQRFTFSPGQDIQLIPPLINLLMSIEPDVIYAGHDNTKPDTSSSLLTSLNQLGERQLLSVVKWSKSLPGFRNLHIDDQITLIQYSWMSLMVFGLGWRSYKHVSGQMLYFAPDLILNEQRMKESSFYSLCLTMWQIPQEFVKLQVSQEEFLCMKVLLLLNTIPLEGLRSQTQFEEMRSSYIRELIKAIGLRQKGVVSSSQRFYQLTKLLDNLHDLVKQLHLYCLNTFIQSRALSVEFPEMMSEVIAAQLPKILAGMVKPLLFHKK
Chain of Cytochrome P450 2D6 (Homo sapiens) (P10635 whole entry, looked up): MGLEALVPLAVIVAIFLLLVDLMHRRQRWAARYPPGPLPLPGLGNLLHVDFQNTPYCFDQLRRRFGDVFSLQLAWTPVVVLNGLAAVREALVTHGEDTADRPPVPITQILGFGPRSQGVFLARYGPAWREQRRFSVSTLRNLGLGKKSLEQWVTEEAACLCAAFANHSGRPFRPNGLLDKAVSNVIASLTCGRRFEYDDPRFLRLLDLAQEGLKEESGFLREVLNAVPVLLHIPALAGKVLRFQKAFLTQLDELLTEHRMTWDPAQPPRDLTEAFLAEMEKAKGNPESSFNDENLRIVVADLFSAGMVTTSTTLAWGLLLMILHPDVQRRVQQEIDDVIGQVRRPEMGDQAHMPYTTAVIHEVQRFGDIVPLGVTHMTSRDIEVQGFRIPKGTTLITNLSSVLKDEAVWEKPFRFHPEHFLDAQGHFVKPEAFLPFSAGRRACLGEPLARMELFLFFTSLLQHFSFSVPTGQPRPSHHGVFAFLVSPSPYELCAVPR
Chain of Cytochrome P450 2C19 (Homo sapiens) (P33261 whole entry, looked up): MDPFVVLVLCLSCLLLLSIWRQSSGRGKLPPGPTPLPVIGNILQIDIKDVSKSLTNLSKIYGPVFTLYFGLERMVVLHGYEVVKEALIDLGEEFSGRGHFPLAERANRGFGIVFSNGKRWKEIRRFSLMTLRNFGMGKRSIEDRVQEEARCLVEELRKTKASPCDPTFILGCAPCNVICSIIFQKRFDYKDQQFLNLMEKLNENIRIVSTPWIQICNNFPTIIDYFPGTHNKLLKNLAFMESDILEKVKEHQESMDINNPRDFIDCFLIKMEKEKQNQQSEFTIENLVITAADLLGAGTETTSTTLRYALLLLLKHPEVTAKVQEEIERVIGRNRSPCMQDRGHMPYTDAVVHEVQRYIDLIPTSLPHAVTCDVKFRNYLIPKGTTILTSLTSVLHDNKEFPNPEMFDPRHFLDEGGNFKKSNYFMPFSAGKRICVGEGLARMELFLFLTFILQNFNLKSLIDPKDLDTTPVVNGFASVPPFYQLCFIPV
Chain of Nuclear receptor subfamily 1 group I member 2 (Rattus norvegicus) (Q9R1A7 whole entry, looked up): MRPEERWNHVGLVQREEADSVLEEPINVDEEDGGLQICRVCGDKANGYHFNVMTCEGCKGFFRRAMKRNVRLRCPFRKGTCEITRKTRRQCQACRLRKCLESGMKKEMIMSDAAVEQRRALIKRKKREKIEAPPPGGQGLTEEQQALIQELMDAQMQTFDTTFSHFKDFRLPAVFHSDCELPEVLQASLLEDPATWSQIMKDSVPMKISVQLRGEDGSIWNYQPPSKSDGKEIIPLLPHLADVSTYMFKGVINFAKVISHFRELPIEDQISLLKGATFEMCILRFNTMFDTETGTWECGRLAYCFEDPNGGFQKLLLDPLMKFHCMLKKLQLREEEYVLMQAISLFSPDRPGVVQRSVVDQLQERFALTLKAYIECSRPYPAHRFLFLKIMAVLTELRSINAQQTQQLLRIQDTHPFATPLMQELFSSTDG

For the compound `CC1=CC(=O)[C@H]2C[C@@H]1C2(C)C`, the Potency entry in assay [1], in [2], in assay [3], in assay [4], in [9] and in assay [10] was “inactive” each time. The Potency entry in assay [11], in assay [12], in [13], in assay [14] and in [15] was “inactive” each time. For the same compound, the result in assay [5], in [6], in assay [7] and in assay [8] was inactive.

Regarding `CCNC(=O)[C@@H]1CCCN1C(=O)[C@H](CCCN=C(N)N)NC(=O)[C@H](CC(C)C)NC(=O)CNC(=O)[C@H](Cc1ccc(O)cc1)NC(=O)[C@H](CO)NC(=O)[C@H](Cc1c[nH]c2ccccc12)NC(=O)[C@H](Cc1cnc[nH]1)NC(=O)[C@@H]1CCC(=O)N1` ([pGlu]HWSYGLRP-NHEt), the Potency result in assay [1], in assay [2], in assay [3], in [4], in [10] and in [11] was “inactive” each time. Also, the Potency entry in assay [12], in assay [13] and in assay [14] was “inactive” each time. Besides, the call in assay [5], in assay [6], in [7], in assay [16] and in assay [17] was inactive.

For the compound `[K+]`, the Potency result in assay [1], in assay [2], in assay [3], in [4], in assay [9] and in [11] was “inactive” each time. Also, the Potency result in assay [12] and in assay [14] was “inactive” each time. Further, the call in assay [5], in [6], in assay [7], in [8] and in assay [16] was inactive. Also, the Potency in assay [13] is 27.3 µM (active).

As for `CCOC(=O)c1ccccc1`, the Potency result in assay [1], in assay [2], in assay [3], in [4], in assay [10] and in assay [11] was “inactive” throughout. Further, the Potency entry in assay [12], in assay [13], in assay [14] and in [15] was “inactive” each time. Also, the outcome in assay [5], in assay [6], in assay [7], in assay [8], in assay [16] and in assay [17] was inactive.

In the case of `N[C@H](C(=O)O)[C@@H](O)c1ccc(O)c(O)c1`, the Potency entry in [1], in [2], in [3], in assay [4], in [9] and in [10] was “inactive” each time. In addition, the Potency result in assay [11], in assay [12], in [13], in assay [19], in [20] and in [14] was “inactive” in each case. For the same compound, the outcome in assay [5], in [6], in assay [7], in assay [8] and in assay [17] was inactive. Also, the max activation in assay [18] is -4.66%.

On to `CCOC(=O)C1=NOC(c2ccccc2)(c2ccccc2)C1`, for which the Potency result in [1], in assay [2], in assay [3], in assay [4], in [9] and in assay [10] was “inactive” in each case. The Potency entry in [11], in [12] and in assay [14] was “inactive” each time. In addition, the compound was called inactive in assay [5], in [6], in assay [7], in [8] and in [16]. Moreover, in [13], the Potency was 68.6 µM (active).

Regarding `CC(=O)c1cnccn1`, the Potency result in [1], in [2], in [3], in assay [10], in [11] and in [12] was “inactive” each time. Moreover, the Potency result in [13] and in assay [14] was “inactive” each time. For the same compound, the call in assay [5], in assay [6], in assay [7], in assay [8], in [16] and in assay [17] was inactive.

For `CC(C)CCCO`, the Potency result in [1], in assay [2], in assay [3], in assay [9], in assay [10] and in assay [12] was “inactive” throughout. Besides, the Potency result in assay [13], in assay [14] and in assay [15] was “inactive” throughout. Further, the call in assay [5], in [6], in [7], in assay [8], in assay [16] and in [17] was inactive.
